About 79,000 compounds went through this panel and 15% of them were active in at least one assay; those are over-represented in the sample as a whole. Values without a mark were called inactive. Active and inactive are the calls of the source. No stated cut-off is given here; in the data, active means growth inhibition above about 70%; inactive means the rest.
Assays:
[1] = NCI Yeast Anticancer Drug Screen. Data for the rad50 strain (AID 155);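 further: 0% = growth of vehicle-only cultures of the same strain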; conditions: S. cerevisiae rad50 strain growth inhibition, active compounds read high
Summary of the method: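 DNA repair mutant yeast, compound exposure, growth read-out; inhibition is taken relative to vehicle.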

[2] = NCI Yeast Anticancer Drug Screen. Data for the mec2-1 strain (AID 157); conditions: S. cerevisiae mec2-1 strain, active compounds read high
Summary of the method: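 Readout is yeast growth inhibition, normalised to vehicle-treated controls, in the mec2-1 strain exposed to compound.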

[3] = NCI Yeast Anticancer Drug Screen. Data for the sgs1 mgt1 strain (AID 161);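 further: 0% = growth of cultures given vehicle only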; conditions: S. cerevisiae sgs1 mgt1 strain, active compounds read high
Summary of the method: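 Yeast cells carrying a defined DNA-repair defect were exposed to test compounds. Growth inhibition was measured relative to vehicle-treated controls.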

[4] = NCI Yeast Anticancer Drug Screen. Data for the cln2 rad14 strain (AID 165);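 further: 0% = growth equal to vehicle treated cultures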; conditions: S. cerevisiae cln2 rad14 strain, active compounds read high
Summary of the method: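 Relative to vehicle controls, growth inhibition of compound-treated cln2 rad14 yeast was recorded.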

[5] = NCI Yeast Anticancer Drug Screen. Data for the bub3 strain (AID 167); conditions: S. cerevisiae bub3 mutant strain, active compounds read high
Summary of the method: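 In this screen, a yeast mutant lacking normal mitotic checkpoint function is challenged with compound. Relative growth versus vehicle gives the inhibition value.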

[6] = NCI Yeast Anticancer Drug Screen. Data for the mlh1 rad18 strain (AID 175); conditions: S. cerevisiae mlh1 rad18 strain growth inhibition, active compounds read high
Summary of the method: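 Test agents were incubated with a yeast strain of defined genotype (DNA damage repair defect). Inhibition of growth was derived by comparison with vehicle-exposed cultures.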

[7] = at 5.0 µM (retest, dose inferred, filed as 0.5)
[8] = at 50.0 µM (retest, dose inferred, filed as 5.0)

| Compound | growth inhibition [1, 7] | growth inhibition [1, 8] | growth inhibition ([1]; at 50.0 µM) | growth inhibition [2, 7] | growth inhibition [2, 8] | growth inhibition ([2]; at 50.0 µM) | growth inhibition [3, 7] | growth inhibition [3, 8] | growth inhibition ([3]; at 50.0 µM) | growth inhibition [4, 7] | growth inhibition [4, 8] | growth inhibition ([4]; at 50.0 µM) | growth inhibition [5, 7] | growth inhibition [5, 8] | growth inhibition ([5]; at 50.0 µM) | growth inhibition [6, 7] | growth inhibition [6, 8] | growth inhibition ([6]; at 50.0 µM) |
| --- | --- | --- | --- | --- | --- | --- | --- | --- | --- | --- | --- | --- | --- | --- | --- | --- | --- | --- |
| O=[N+]([O-])c1ccc(C(Br)(Br)c2ccc([N+](=O)[O-])cc2)cc1 | 99% (active) | 99% (active) | 99.7% (active) | 97% (active) | 100% (active) | 99.7% (active) | 100% (active) | 100% (active) | 99.8% (active) | 95% (active) | 99% (active) | 99.3% (active) | 80% (active) | 99% (active) | 99.5% (active) | 93% (active) | 99% (active) | 99.5% (active) |
| Cc1[nH]n(C(N)=S)c(=O)c1N=Nc1ccc([N+](=O)[O-])cc1 | -19% | 35% | 91.5% (active) | -4% | 27% | 51.2% | -4% | 66% | 88.2% (active) | -13% | 33% | 7.5% | -12% | 54% | 51.8% | -6% | 48% | 93.4% (active) |
| Oc1cccc2ccc(/C=C/c3ccccn3)nc12 | 1% | 98% (active) | 97.4% (active) | 2% | 97% (active) | 97.2% (active) | -6% | 98% (active) | 98.2% (active) | -3% | 96% (active) | 95% (active) | -2% | 98% (active) | 97.1% (active) | 2% | 98% (active) | 98.5% (active) |
| O=S(=O)(Nc1ccc(-c2ccc(Cl)cc2)cc1)c1ccccc1 | 68% | 97% (active) | 92.5% (active) | 58% | 99% (active) | 93.2% (active) | 75% (active) | -21% | 97.8% (active) | 19% | 90% (active) | 92.3% (active) | 38% | 98% (active) | 95.8% (active) | 95% (active) | 98% (active) | 95% (active) |
| CC(C)CC(CC(C)C)NCC(C)OC(=O)C(c1ccccc1)c1ccccc1 (stereo not given) | -1% | 94% (active) | 29.2% | -8% | 78% (active) | 50.3% | -3% | 97% (active) | 84.8% (active) | -3% | 73% (active) | 20.9% | -9% | 93% (active) | 68.2% | 18% | 96% (active) | 95.2% (active) |

Reference: PubChem BioAssay (NCI)
